Laboratory results as given in the supplement of paper PMC8728848.
This excerpt belongs to a sample that is enriched for the strongest signals.

Experiments:
Assay in all cases: glycan array binding signal (z-score within array); higher = stronger binding
Details in all cases: glycan notation: IUPAC condensed, linker removed
[1] = target: Fuc(a1-2)Gal(b1-3)GalNAc(b1-3)Gal
How it was run: (§1)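 Arrays were curated from the Consortium for Functional Glycomics database, 3228 in total, and kept only where the protein sequence was available. Binding is expressed as a within-array Z-score. This score was averaged across arrays of the same protein sequence at different concentrations or buffers and across linkers, and negative values can be read as non-binding.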

[2] = target: Fuc(a1-2)Gal(b1-4)GlcNAc(b1-3)Gal(b1-4)GlcNAc(b1-3)Gal(b1-4)GlcNAc
How it was run: as §1

[3] = target: Fuc(a1-2)Gal(b1-4)GlcNAc(b1-3)GalNAc
How it was run: as §1

[4] = target: Fuc(a1-2)Gal(b1-4)[Fuc(a1-3)]GlcNAc(b1-3)Gal(b1-4)[Fuc(a1-3)]GlcNAc
How it was run: as §1

[5] = target: Fuc(a1-2)[Gal(a1-3)]Gal(b1-3)GalNAc
How it was run: as §1

[6] = target: Fuc(a1-2)[Gal(a1-3)]Gal(b1-4)GlcNAc
How it was run: as §1

[7] = target: Fuc(a1-2)[Gal(a1-3)]Gal(b1-4)GlcNAc(b1-3)[Fuc(a1-2)[Gal(a1-3)]Gal(b1-4)GlcNAc(b1-6)]GalNAc
How it was run: as §1

[8] = target: Fuc(a1-2)[Gal(a1-3)]Gal(b1-4)[Fuc(a1-3)]GlcNAc(b1-3)GalNAc
How it was run: as §1

[9] = target: Fuc(a1-2)[GalNAc(a1-3)]Gal(b1-4)GlcNAc
How it was run: as §1

Fuc(a1-3)GlcNAc = target: Fuc(a1-3)GlcNAc
How it was run: as §1

[10] = target: Fuc(a1-3)[Gal(b1-4)]GlcNAc(b1-2)Man(a1-3)[Fuc(a1-3)[Gal(b1-4)]GlcNAc(b1-2)Man(a1-6)]Man(b1-4)GlcNAc(b1-4)[Fuc(a1-6)]GlcNAc
How it was run: as §1

Gal(a1-2)Gal = target: Gal(a1-2)Gal
How it was run: as §1

Gal(a1-3)Gal(b1-4)Glc = target: Gal(a1-3)Gal(b1-4)Glc
How it was run: as §1

Gal(a1-3)Gal(b1-4)GlcNAc = target: Gal(a1-3)Gal(b1-4)GlcNAc
How it was run: as §1

[11] = target: Gal(a1-3)Gal(b1-4)[Fuc(a1-3)]GlcNAc(b1-2)Man(a1-3)[Gal(a1-3)Gal(b1-4)[Fuc(a1-3)]GlcNAc(b1-2)Man(a1-6)]Man(b1-4)GlcNAc(b1-4)GlcNAc
How it was run: as §1

[12] = target: Gal(a1-3)[Gal(a1-4)]Gal(b1-4)GlcNAc
How it was run: as §1

[13] = target: Gal(b1-3)GlcNAc(b1-6)[Gal(b1-3)]GalNAc
How it was run: as §1

[14] = target: Gal(b1-4)GlcNAc(b1-2)Man(a1-3)[Gal(b1-4)GlcNAc(b1-2)Man(a1-6)]Man(b1-4)GlcNAc(b1-4)[Fuc(a1-6)]GlcNAc
How it was run: as §1

[15] = target: Gal(b1-4)GlcNAc(b1-2)Man(a1-3)[Man(a1-6)]Man(b1-4)GlcNAc(b1-4)GlcNAc
How it was run: as §1

[16] = target: Gal(b1-4)GlcNAc(b1-2)Man(a1-6)[GlcNAc(b1-2)Man(a1-3)]Man(b1-4)GlcNAc(b1-4)GlcNAc
How it was run: as §1

[17] = target: Gal(b1-4)GlcNAc(b1-2)[Gal(b1-4)GlcNAc(b1-4)]Man(a1-3)[GlcNAc(b1-4)][Gal(b1-4)GlcNAc(b1-2)Man(a1-6)]Man(b1-4)GlcNAc(b1-4)GlcNAc
How it was run: as §1

[18] = target: Gal(b1-4)GlcNAc(b1-3)Gal(b1-4)GlcNAc(b1-3)Gal(b1-4)GlcNAc(b1-3)Gal(b1-4)GlcNAc(b1-3)Gal(b1-4)GlcNAc(b1-2)Man(a1-3)[Gal(b1-4)GlcNAc(b1-3)Gal(b1-4)GlcNAc(b1-3)Gal(b1-4)GlcNAc(b1-3)Gal(b1-4)GlcNAc(b1-3)Gal(b1-4)GlcNAc(b1-2)Man(a1-6)]Man(b1-4)GlcNAc(b1-4)GlcNAc
How it was run: as §1

[19] = target: Gal(b1-4)GlcNAc(b1-3)Gal(b1-4)GlcNAc(b1-3)GalNAc
How it was run: as §1

[20] = target: Gal(b1-4)GlcNAc(b1-3)Gal(b1-4)[Fuc(a1-3)]GlcNAc(b1-3)Gal(b1-4)[Fuc(a1-3)]GlcNAc
How it was run: as §1

Gal3S(b1-4)GlcNAc = target: Gal3S(b1-4)GlcNAc
How it was run: as §1

GalNAc(a1-3)GalNAc = target: GalNAc(a1-3)GalNAc
How it was run: as §1

[21] = target: GalNAc(b1-4)GlcNAc(b1-2)Man(a1-3)[GalNAc(b1-4)GlcNAc(b1-2)Man(a1-6)]Man(b1-4)GlcNAc(b1-4)GlcNAc
How it was run: as §1

[22] = target: GalNAc3S(b1-4)[Fuc(a1-3)]GlcNAc
How it was run: as §1

[23] = target: Glc(a1-6)Glc(a1-6)Glc(a1-6)Glc
How it was run: as §1

[24] = target: GlcA3S(b1-3)Gal(b1-4)GlcNAc(b1-2)Man
How it was run: as §1

B1: BT3172pd (Bacteroides thetaiotaomicron) (protein)
chain: MLPLRAEHYYYKQISLKEGLPSNVRCILRDEQGFIWIGTKAGLGKFDGHQLKRYKHQANDPHSLLHNLIYQIAEDKQHNIWILTEKGIARYQQQSNNFTFPTDEEGNYITAYSFCLVPDGILFGGKDRIYKYSYKDSSLRLLQYFNANSFKITALSVWDSKTLLCCSRWTGLYLVDLQTGEHRRPPFDCGPEITSMITDSKNRIWIAPYSGGLRCYSRDGKLSASYTTHNSSLSNDIVLSLAEREEQLWIGTDGGGINILHPETGEISQLEYIPGRENYSLPANSILCLHNDYNNNVWAGSTCNGLISIREVSMKTYTDVVPGNDRGLSNGTVRSLYRQSPDSIWIGTDGGGINLFSPHTEKFTHYSSTWGDKVAFISGFTPGKLLISLFSKGVFVFNPATGEKQPFTIIDKETTTRLCNRGKSVNLYQNTPNTVLFLGDHIYQYHLKEKKFSTITEEEGKDIVGTLVPFDHQENLTYINDIKHIYELDDQTSRLKTVFECYTDTVISSVSHDEQGHFWIGSNFGLIHYDPVLKSRTLVPTNLFTEINMVLCDQKGKVWIGVDNMLFAYFIKEQKFVLFGESNGAIQNEYLPNARLVNEQGDAYIGGVKGMLRIDGQLLLNTSEMPELQLLDITINGESANHEWYNHPAKISVPWNSNISIRIMSREEDIFRQKIYRYQIEGLNNEYTESYNPELVIRSLLPGSYRIMASCTAKDGSWIPDQQVLELTVLPPWYRTHHHHHH
Q: For B1, which “glycan array binding signal (z-score)” value [1] is on record?
A: -1.16

Q: What about the “glycan array binding signal (z-score)” value [2] of the same binder?
A: -0.03

Q: And the “glycan array binding signal (z-score)” value [3]?
A: -0.024

Q: What about the “glycan array binding signal (z-score)” value [4] of the same binder?
A: -0.649

Q: What about the “glycan array binding signal (z-score)” value [5] of the same binder?
A: 0.258

Q: And the “glycan array binding signal (z-score)” value [6]?
A: -0.52

Q: What about the “glycan array binding signal (z-score)” value [7] of the same binder?
A: 5.41

Q: What about the “glycan array binding signal (z-score)” value [8] of the same binder?
A: -0.194

Q: And the “glycan array binding signal (z-score)” value [9]?
A: -0.511

Q: What about the “glycan array binding signal (z-score)” value (Fuc(a1-3)GlcNAc) of the same binder?
A: -0.076

Q: What about the “glycan array binding signal (z-score)” value [10] of the same binder?
A: 2.04

Q: And the “glycan array binding signal (z-score)” value (Gal(a1-2)Gal)?
A: -0.237

Q: What about the “glycan array binding signal (z-score)” value (Gal(a1-3)Gal(b1-4)Glc) of the same binder?
A: -0.327

Q: And the “glycan array binding signal (z-score)” value (Gal(a1-3)Gal(b1-4)GlcNAc)?
A: -0.339

Q: What about the “glycan array binding signal (z-score)” value [11] of the same binder?
A: 2.4

Q: What about the “glycan array binding signal (z-score)” value [12] of the same binder?
A: 2.39

Q: What about the “glycan array binding signal (z-score)” value [13] of the same binder?
A: -0.299

Q: What about the “glycan array binding signal (z-score)” value [14] of the same binder?
A: -0.075

Q: And the “glycan array binding signal (z-score)” value [15]?
A: -0.349

Q: And the “glycan array binding signal (z-score)” value [16]?
A: 0.924

Q: What about the “glycan array binding signal (z-score)” value [17] of the same binder?
A: -0.47

Q: And the “glycan array binding signal (z-score)” value [18]?
A: 5.07

Q: What about the “glycan array binding signal (z-score)” value [19] of the same binder?
A: -0.264

Q: And the “glycan array binding signal (z-score)” value [20]?
A: -0.565

Q: What about the “glycan array binding signal (z-score)” value (Gal3S(b1-4)GlcNAc) of the same binder?
A: 0.279

Q: What about the “glycan array binding signal (z-score)” value (GalNAc(a1-3)GalNAc) of the same binder?
A: -0.288

Q: And the “glycan array binding signal (z-score)” value [21]?
A: -0.134

Q: What about the “glycan array binding signal (z-score)” value [22] of the same binder?
A: 6.05

Q: What about the “glycan array binding signal (z-score)” value [23] of the same binder?
A: 0.665

Q: And the “glycan array binding signal (z-score)” value [24]?
A: -0.286
